Assay results: PubChem BioAssay AID1860 (The Scripps Research Institute Molecular Screening Center, 2009)
The list shows a part of the results. Calls of active or inactive are those of the source. No stated cut-off is given here; in the data, active means inhibition above about 8%; inactive means the rest.

The compounds below were run on VIM-2 metallo-beta-lactamase [Pseudomonas aeruginosa] (assay: P. aeruginosa VIM-2 enzyme inhibition – biochemical, epi-absorbance, HTS, confirmation (AID 1860;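 further: 0% = enzyme with vehicle and 100% = no enzyme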)). Conditions: purified VIM-2 enzyme, nitrocefin absorbance; at 5.6 µM; active compounds read high.

| Compound | inhibition |
| --- | --- |
| CN1C(=O)c2cccc3c(N)ccc(c23)C1=O | 48.4% (active) |
| C/C(=N\Nc1ccc(S(N)(=O)=O)cc1[N+](=O)[O-])c1cccs1 | 17.3% (active) |
| Oc1ccc2ccc3cccc[n+]3c2c1 | 30.2% (active) |
| CCC(=C/c1sc2ccc3ccccc3c2[n+]1C)/C=C1\Sc2ccc3ccccc3c2N1C | 12% (active) |
| c1ccc(-c2nccc(-c3ccc(-n4cnc5ccccc54)cc3)n2)nc1 | 71.7% (active) |
| COc1cc(/C=C2/SC(=S)N(Cc3ccccc3)C2=O)cc(OC)c1O | 13.7% (active) |
| NC(=O)c1ccc(NC(=O)COC(=O)c2c3c(nc4ccccc24)/C(=C\c2ccc4c(c2)OCO4)CCC3)cc1 | -0.41% (inactive) |
| Nc1c(C(=O)c2cccs2)sc2nsc(SCCN3CCCCC3)c12 | 31.7% (active) |
| Cc1nn(C)cc1N1C(=O)c2cccc3c(N)ccc(c23)C1=O | 35.2% (active) |
| Cc1cc2nc3c(=O)n(Cc4ccccc4)c(=O)[nH]c3nc2cc1N | 16.6% (active) |
| NS(=O)(=O)c1ccc(NC(=O)COC(=O)c2c3c(nc4ccccc24)/C(=C\c2ccc4c(c2)OCO4)CCC3)cc1 | -1.18% (inactive) |
